Reference: paper PMC6919601, “Identification of Plasmodium dipeptidyl aminopeptidase allosteric inhibitors by high throughput screening” (PLoS ONE, 2019)
“And” between values parts separate entries of the source, which are not always exact repeats. Identical values can stand only once. Hit rate of the full screen: of about 110,000 compounds, about 230 (0.21%) showed an effect of 50% or more. The entries come from a sample that favours strong results as a whole.

Target: DPAP1 (Plasmodium falciparum, UniProt Q8IIJ9)
Assay: primary screen, percent inhibition; read by cleavage of a fluorogenic dipeptide substrate; higher = more effect of the substance
Set-up: species or system P. falciparum D10 trophozoite lysates; single well
Procedure: HTS was performed in black 384-well plates. The first and last two columns of each plate contained our negative (DMSO) and positive (10 μM JCP410) controls, and the 20 central columns the test compounds at 10 μM. Compounds were first diluted 50-fold into assay buffer (50 mM sodium acetate, 5 mM MgCl2, 10 mM β-mercaptoethanol, and 0.1% CHAPS, pH 5.5) from a 10 mM DMSO stock plates. One microliter of this 200 μM intermediate stock plate was dispensed into the assay plate. […] After 30 min, the reaction was quenched with 20 μL of 0.5 M acetic acid, and the fluorescent intensity measured at 523 nm (λex = 492 nm) using an Analyst HT multimode plate reader (Molecular Devices).
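Also: 30 min substrate incubation versus DMSO and 10 µM JCP410 controls.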

DPAP1, sequence (Q8IIJ9 whole entry, looked up): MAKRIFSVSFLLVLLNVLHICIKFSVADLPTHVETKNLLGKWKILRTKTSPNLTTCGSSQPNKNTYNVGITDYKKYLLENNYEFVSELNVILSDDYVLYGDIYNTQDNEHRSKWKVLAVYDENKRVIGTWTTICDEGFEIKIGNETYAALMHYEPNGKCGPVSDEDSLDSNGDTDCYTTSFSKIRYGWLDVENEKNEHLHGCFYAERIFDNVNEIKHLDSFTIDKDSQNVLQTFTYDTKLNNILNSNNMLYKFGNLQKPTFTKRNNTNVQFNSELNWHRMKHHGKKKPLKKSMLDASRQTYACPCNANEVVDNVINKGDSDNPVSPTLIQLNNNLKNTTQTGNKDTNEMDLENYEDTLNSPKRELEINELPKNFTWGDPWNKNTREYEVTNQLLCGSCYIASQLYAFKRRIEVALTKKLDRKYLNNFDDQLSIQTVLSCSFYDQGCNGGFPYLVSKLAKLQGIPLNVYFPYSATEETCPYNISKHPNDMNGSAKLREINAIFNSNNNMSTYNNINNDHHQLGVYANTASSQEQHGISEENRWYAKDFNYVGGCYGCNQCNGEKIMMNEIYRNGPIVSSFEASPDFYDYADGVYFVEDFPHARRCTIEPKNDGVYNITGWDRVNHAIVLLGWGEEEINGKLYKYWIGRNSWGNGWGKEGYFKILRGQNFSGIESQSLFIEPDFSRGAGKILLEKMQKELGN

| SMILES | % Inhibition @ 10 uM |
| --- | --- |
| C#CCSc1nc(-c2ccccc2)cc(C(F)(F)F)c1C#N | -10.2% |
| Cc1nc2scc(C)n2c(=O)c1S(=O)(=O)NC1CCN(Cc2ccccc2)CC1 | -3.32% |
| COC(=O)c1ccc(Oc2nc(C)cc(N)n2)cc1 | -2.87% |
| O=C1N=C(N2CCN(Cc3ccccc3)CC2)S/C1=C\c1cccc(O)c1 | 51% |
| Cc1ccc2c(c1)-c1onc(C(=O)NCCCOC(C)C)c1CO2 | 1.97% |
| COc1ccc(C(=O)N2c3ccccc3C(C)(c3ccccc3)CC2(C)C)cc1 (stereo not drawn) | -2% |
| CC(=O)Nc1ccc(Oc2ccc(NC(C)=O)c(NC(C)=O)c2)cc1 | 70.7% |
| Cc1cc(/C=C2\C(=N)N3N=C(S(C)(=O)=O)SC3=NC2=O)c(C)n1-c1cccc(C(F)(F)F)c1 | 3.53% |
| CCOc1ccc(-n2nc3ccc(NC(=O)c4ccc5c(c4)OCCO5)cc3n2)cc1 | 17.9% |
| COc1ccc(C(=O)NCc2nnc(SCC(=O)NCC3CCCO3)o2)cc1 (stereo not drawn) | 8.26% |
| COc1cccc(CNC(=O)CNC(=S)N(Cc2ccccc2)Cc2cccnc2)c1 | -0.406% |
| CN(Cc1cnn(-c2ccccc2)c1)S(=O)(=O)c1ccc(-c2cc(C(F)(F)F)no2)s1 | 1.05% |
| c1ccc2c(c1)CCN(c1ncnc3c1nnn3Cc1cccc3ccccc13)C2 | -0.0678% |
| CCc1cc2c(=O)n(-c3ccc(Cl)cc3)c(=S)[nH]c2s1 | 21.1% |
| CCCCn1c2ccccc2c2nnc(S)nc21 | 36.5% |
| CCC1(C)Cc2c(sc3nc(SCC(=O)c4ccccc4)nc(N)c23)CO1 (stereo not drawn) | 0.992% |
| Cc1cc2c(c(S)n1)C(=O)O/C2=C\c1ccco1 | 67.6% |
| COc1cc(C(=O)NCc2cn3cccc(C)c3n2)cc(OC)c1OC | 3.3% |
| Cc1ccc(C2CC(=O)N3CN(C4CCCCC4)CSC3=C2C#N)cc1 (stereo not drawn) | 25.9% |
| CC1(c2ccccc2)CC(C)(C)N(C(=O)/C=C/c2ccccc2)c2ccccc21 (stereo not drawn) | 0.467% |
| COc1ccc(/C=N/n2c(S)nnc2C(F)(F)F)cc1O | -3.04% |
| Cc1ccc2nc3c(cc(C(=O)NCC4CCCO4)c(=N)n3C3CCCCC3)c(=O)n2c1 (stereo not drawn) | 3.6% |
| CCOC(=O)c1noc2c1COc1ccccc1-2 | -1.51% |
| COc1ccc(C2C3CCc4ccc(OC)cc4C3=NN2/C(C)=C/C(C)=O)cc1 (stereo not drawn) | 22.9% |
| COc1ccc(Cl)cc1C(=O)Nc1ccc(Br)c(C)n1 | 70.4% |
| Cn1nc(C(=O)NCCc2ccccc2)c2c1-c1ccccc1SC2 | -0.495% |
| Cc1ccc2c(c1)-c1onc(C(=O)NCCC(C)C)c1CO2 | 1.14% |

| SMILES | % Inhibition @ 10 uM |
| --- | --- |
| Cc1cc2ccccc2n1CCNC(=O)C(c1ccccc1)c1ccccc1 | -4.89% |
| O=C(c1sc(N2CCOCC2)nc1-c1ccccc1)c1c[nH]c2ccccc12 | 72.2% |
| CCOc1cc(/C=C2/NC(=O)N(CC(=O)Nc3cccc(C)c3)C2=O)cc(Cl)c1O | 2.44% |
| N#Cc1c(-c2ccccc2)cc(C(F)(F)F)nc1S | 76.9% |
| Cc1nc2c(c(C)c1CCC(=O)N1CCC(N3CCCCC3)CC1)c(=O)n(C)c(=O)n2C | -6.91% |
| C=CCN1C(=O)C(CC(=O)NCC)S/C1=N\c1cccc2ccccc12 (stereo not drawn) | 0.512% |
| Cc1ccc(-c2nc3cnn(-c4ccccc4)c(O)c-3n2)cc1 | 2% |
| COc1ccc(CCNC(=O)c2noc3c2COc2ccc(C)cc2-3)cc1OC | -4.07% |
| O=C1CC(c2nc(-c3ccccc3)cs2)C2(CCCCC2)O1 (stereo not drawn) | 4.08% |
| Cc1cccc(Oc2nc3c(C)cccn3c(=O)c2/C=C(\C#N)C(=O)NCC2CCCO2)c1 (stereo not drawn) | -9.06% |
| Cc1ccc2nc(C)n3c4ccccc4c(NC(=O)c4ccccc4)c3c2c1 | -6.87% |
| NC(=O)C1CCN(C(=O)COCc2cc(-c3ccc4c(c3)OCO4)on2)CC1 | -4.1% |
| COc1cc(C2c3c(-c4ccccc4O)n[nH]c3C(=O)N2Cc2ccco2)ccc1O (stereo not drawn) | -3.12% |
| Cc1nc2c(c(C)nn2-c2ccccc2)c(C)c1CCC(=O)NCCC(C)C | 2.57% |
| COCc1cc(C)nc(S)c1C#N | 43.7% and 44.2% |
| COc1ccccc1/C=C/c1nn2c(C)nnc2s1 | 2.29% |
| O=C(CSC1CC(=O)N(c2cccc(Cl)c2)C1=O)Nc1ccc(F)cc1 (stereo not drawn) | 2.13% |
| O=C(O)CCS(=O)(=O)Cc1ccccc1F | 1.27% |
| Cc1ccc(OCC(=O)Nc2ccccc2)c(C)c1 | 78% |
| CCc1ccc(CNC(=O)NCc2noc3ccc(C)cc23)cc1 | 2.19% |
| CCn1c(C(=O)N2CCC(C(=O)NCCOC)CC2)cc2sccc21 | 4.95% |
| CCOc1cc(C2c3c(oc4ccccc4c3=O)C(=O)N2c2nc(C)c(C(C)=O)s2)ccc1O (stereo not drawn) | -0.828% |
| CCOc1cc(CN2CCN(C)CC2)ccc1O | 2.33% |
| N=c1n(CCOc2ccccc2)c2ccccc2n1CCN1CCOCC1 | -6.25% |
| CCc1c(C#N)c(S)nc2c1CCC2 | 88.7% |
| CCCNC(=O)c1cc2ncc(Br)cn2n1 | 1.04% |
| Cc1nnc(N2CCC(C(=O)NCCc3ccc(Cl)cc3)CC2)c2nn(-c3ccccc3)c(C)c12 | 0.58% |

| SMILES | % Inhibition @ 10 uM |
| --- | --- |
| CCn1c(C(=O)N2CCC(C(=O)NCCC(C)C)CC2)cc2sccc21 | 92.1% |
| CCn1ncc(Br)c1C(=O)Nc1ccc(S(=O)(=O)Nc2ccc(OC)cc2)cc1 | -4.43% |
| CC(C)(C)n1ncc2c(=O)n(Cc3c(F)cccc3Cl)cnc21 | -1.75% |
| Cc1ccc(-c2nc(CSCC(=O)Nc3cc(C)on3)c(C)o2)cc1 | -2.14% |
| Cc1cc2c(c(S)n1)C(=O)O/C2=C\c1c[nH]nc1-c1cccs1 | 43.6% |
| Cn1cc(CC(=O)NCc2ccc(F)cc2)c2ccccc21 | -4.76% |
| COCCn1c(=N)c(C(=O)NCC2CCCO2)cc2c(=O)n3cc(C)ccc3nc21 (stereo not drawn) | 94.3% |
| COc1ccc(NC(=O)C2=C(C)NC(=O)NC2c2ccc(Br)cc2)cc1 (stereo not drawn) | 57.9% |
| CCCN1CCC(N2CCC(C)CC2)CC1 | -3.74% |
| CC(C)CSc1nc(N)c2c3c(sc2n1)CCC3 | 81.4% |
| CC(NCC(O)Cn1nnnc1-c1ccccc1)c1ccccc1 (stereo not drawn) | 2.5% |
| CC(=O)c1c(S)nc(-c2ccccc2)nc1N1CCN(Cc2ccccc2)CC1 | 29.2% |
| CCSC1=NSC2=NC(=O)/C(=C\c3c(C)[nH]c4ccccc34)C(=N)N12 | 4.79% |
| Cc1cc(C)c2c(n1)nn1c(C3CC3)cc(C(F)(F)F)nc21 | 2.54% |
| OC(c1ccccc1)c1nc2ccccc2n1CCc1ccccc1 (stereo not drawn) | -2.92% |
| CCc1ccc(C2CC(=O)N3CN(C4CCCCC4)CSC3=C2C#N)cc1 (stereo not drawn) | 64.5% |
| Cc1ccc(CNc2nc3ccccc3c3nc(-c4ccncc4)nn23)cc1 | 0.981% |
| Cc1ccc(Oc2cc(-n3nc(C)c(C(N)=O)c3N)ncn2)cc1 | -0.795% |
| NC(=O)c1c(NC(=O)C2CC2)sc2c1CCCCC2 | 50.4% |
| CCOc1ccc(OCC)c(C2C(C#N)=C(N)SC(N)=C2C#N)c1 | 23.2% |
| COCCNC(=O)C1CCCN(S(=O)(=O)N(C)C2CCCCC2)C1 (stereo not drawn) | -2.86% |
| O=C1/C(=C\c2ccccn2)CN(Cc2ccccc2)C/C1=C\c1ccccn1 | 55.7% |
| CCOc1ccc(C(=O)N(Cc2nc(-c3ccc(Cl)cc3)no2)C(C)C)cc1 | -1.84% |
| CCc1ccc(C2c3c(oc4ccccc4c3=O)C(=O)N2c2nc(C)c(C(=O)OC)s2)cc1 (stereo not drawn) | -1.86% |
| COc1cc(C2CC(=O)N3CN(Cc4ccccc4)CSC3=C2C#N)cc(Br)c1O (stereo not drawn) | 57% |
| CCC1(C)Cc2c(sc3nc(S)nc(N)c23)CO1 (stereo not drawn) | 62.9% |
| COCCCNC(=O)Cc1coc2ccc3ccccc3c12 | 2.01% |

| SMILES | % Inhibition @ 10 uM |
| --- | --- |
| Cn1cnc(S(=O)(=O)Nc2nnc(S)s2)c1 | 95.5% |
| CCOc1cc(C2c3c(-c4ccccc4O)n[nH]c3C(=O)N2Cc2ccco2)ccc1O (stereo not drawn) | 52.6% |
| CN(C)c1ccc(-c2c(C#N)c(N)nc(S)c2C#N)cc1 | 7.55% |
| CSc1nc2n(n1)C(c1ccc(F)c(Br)c1)C1=C(O)CC(C)(C)CC1=N2 (stereo not drawn) | -1.62% |
| Cn1cc(CCC(=O)NCc2ccccn2)c2ccccc21 | 3.28% |
| Cc1ccc(-n2c(=S)[nH]c3sc4c(c3c2=O)CCCCC4)cc1 | 11.5% |
| COc1ccccc1CNC(=O)Nc1cn(CC(C)C)c(=O)c2ccccc12 | -4.21% |
| CC(c1ccccc1)N1CSC2=C(C#N)C(c3ccc(Cl)cc3)CC(=O)N2C1 (stereo not drawn) | 73.1% |
| CN1C(=O)c2ccccc2C(C(=O)NCCN2CCc3ccccc3C2)C1c1cn(C)c2ccccc12 (stereo not drawn) | -7.27% |
| O=C1/C(=C/c2ccc3nccnc3c2)CC/C1=C\c1ccc2nccnc2c1 | -0.503% |
| Cn1c2ccc(F)cc2c2nnc(S)nc21 | 74% |
| COc1ccc(CNC(=O)c2cc3c(O)nc4ccc(C)cc4c3s2)cc1 | 1.72% |
| O=C(CCNS(=O)(=O)c1ccc2nc(O)ccc2c1)NC1CCCc2ccccc21 (stereo not drawn) | -2.26% |
| Cc1ccc(C2=CC(c3cccs3)n3ncnc3N2)cc1C (stereo not drawn) | 1.86% |
| O=C(NCC1CCCO1)c1noc2c1CSc1ccccc1-2 (stereo not drawn) | 19.3% |
| N=C1S/C(=C\c2ccco2)C(=O)N1c1nccs1 | -3.74% |
| CCOc1ccc(Nc2nc(-c3cccs3)cs2)cc1 | -1.37% |
| CS(=O)(=O)N(CC(=O)Nc1ccccc1)c1cccc(F)c1 | -10.1% |
| COc1ccccc1CNC(=O)c1noc2c1CSc1ccccc1-2 | 62.7% |
| CN(C1CCCCC1)S(=O)(=O)c1ccc(C(=O)Nc2nc(-c3ccccn3)cs2)cc1 | -1.4% |
| CC12c3ccccc3C(c3ccccc31)C1C(=O)N(c3ccc(Cl)cc3)C(=O)C12 (stereo not drawn) | -1.59% |
| O=C(/C=C/c1ccco1)N(Cc1cccc(F)c1)C1CCS(=O)(=O)C1 (stereo not drawn) | -1.35% |
| CCC(C)N(CCNC(=O)c1c2c(nc3ccccc13)C(=O)N(C1CCCCC1)C2)Cc1ccco1 (stereo not drawn) | 2.48% |
| CCn1c2ccc(OC)cc2c2nnc(S)nc21 | 79.3% |
